Test results from the supplement of paper PMC10849652.
Of roughly 8,800 targets only a part is listed; those with a hit were picked by preference. About 0.5% of all pairs of compound and target were hits. Unmarked numbers belong to inactive results.

Legend:
Test in all cases: log2 fold change, soluble protein after heating vs DMSO (PISA); higher = thermal stabilisation; K562 lysate, 10 uM; active = over 0.2 and 3.5 SD of the protein, either way, in both replicates (recomputed)
erlotinib = compound: C#Cc1cccc(Nc2ncnc3cc(OCCOC)c(OCCOC)cc23)c1 [erlotinib]
Method in brief: (§1)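 Soluble protein was defined as the supernatant remaining after 21,000xg for 90 min, following pooling of heated aliquots and adjustment to 0.5% NP-40 at 4°C. Before that, crude K562 extract at 1 mg/mL protein in PBS pH 7.4 with 1 mM MgCl2 was treated with 10 μM compound for 30 min and heated for 3 min across 48°C-58°C. Quantification used TMTpro 16plex LC-MS/MS with channel sums equalised, and values are log-two fold changes in thermal stability relative to solvent controls from duplicates.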

[1] = compound: C/C(=N\NC(=O)C1=CC(=CC=C1)S(=O)(=O)N2CCOCC2)/C3=C(C=CC(=C3)Cl)O
Method in brief: as §1

[2] = compound: C1=CC(=CC=C1C2=NC3=C(N2)C=C(C=C3)C(=O)N)OC4=CC=C(C=C4)Cl
Method in brief: as §1

[3] = compound: C1=CC2=C(C=CC(=C2)/C=C\3/C(=O)NC(=NCC4=CC=CS4)S3)N=C1
Method in brief: as §1

[4] = compound: C1=CC2=NC=CN=C2C=C1/C=C/3\C(=O)NC(=O)S3
Method in brief: as §1

[5] = compound: C1=CC=C(C=C1)C2=NC(=C(N2)C3=CC=NC=C3)C4=CC(=C(C=C4)Cl)O
Method in brief: as §1

[6] = compound: C1=CC=C2C(=C1)C3=NNC4=CC=CC(=C43)C2=O
Method in brief: as §1

[7] = compound: C1CCN(C1)C(=O)NC2=CC=CC(=C2)NC3=NC=C(C(=N3)NCCC4=CN=CN4)Br
Method in brief: as §1

[8] = compound: C1CN(CCC1(CC2=CC=C(C=C2)Cl)N)C3=NC=NC4=C3C=CN4
Method in brief: as §1

IRAK-1-4 Inhibitor I = compound: C1COCCN1CCN2C3=CC=CC=C3N=C2NC(=O)C4=CC(=CC=C4)[N+](=O)[O-] [IRAK-1-4 Inhibitor I]
Method in brief: as §1

## PHKA1 (UniProt P46020)
erlotinib
  log2 fold change: -0.011
[1]
  log2 fold change: 0.003
[2]
  log2 fold change: -0.015
[3]
  log2 fold change: 0.063
[4]
  log2 fold change: 0.078
[5]
  log2 fold change: -0.027
[6]
  log2 fold change: 0.205
[7]
  log2 fold change: 0.05
[8]
  log2 fold change: 0.026
IRAK-1-4 Inhibitor I
  log2 fold change: 0.01

## PPP4R2 (UniProt Q9NY27)
UniProt Q9NY27, sequence (Q9NY27 whole entry, looked up): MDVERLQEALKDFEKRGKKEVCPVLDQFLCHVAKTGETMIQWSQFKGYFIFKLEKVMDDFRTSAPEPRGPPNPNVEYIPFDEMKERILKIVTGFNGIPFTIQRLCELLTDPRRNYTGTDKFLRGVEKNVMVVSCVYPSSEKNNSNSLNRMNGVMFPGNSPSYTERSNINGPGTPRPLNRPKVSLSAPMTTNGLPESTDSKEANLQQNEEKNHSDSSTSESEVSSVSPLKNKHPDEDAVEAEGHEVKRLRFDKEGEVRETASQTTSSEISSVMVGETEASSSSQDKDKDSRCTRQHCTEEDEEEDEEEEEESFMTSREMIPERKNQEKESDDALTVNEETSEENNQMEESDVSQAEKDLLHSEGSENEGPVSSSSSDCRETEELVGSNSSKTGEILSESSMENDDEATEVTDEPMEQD
erlotinib
  log2 fold change: 0.004
[1]
  log2 fold change: -0.007
[2]
  log2 fold change: 0.025
[3]
  log2 fold change: 0.063
[4]
  log2 fold change: -0.029
[5]
  log2 fold change: -0.02
[6]
  log2 fold change: 0.013
[7]
  log2 fold change: 0.004
[8]
  log2 fold change: 0.004
IRAK-1-4 Inhibitor I
  log2 fold change: 0.012

## PCIF1 (UniProt Q9H4Z3)
erlotinib
  log2 fold change: -0.011
[1]
  log2 fold change: 0.067
[2]
  log2 fold change: -0.008
[3]
  log2 fold change: 0.042
[4]
  log2 fold change: 0.102
[5]
  log2 fold change: -0.015
[6]
  log2 fold change: 0.014
[7]
  log2 fold change: -0.011
[8]
  log2 fold change: -0.033
IRAK-1-4 Inhibitor I
  log2 fold change: -0.041

## POC5 (UniProt Q8NA72)
erlotinib
  log2 fold change: -0.022
[1]
  log2 fold change: -0.083
[2]
  log2 fold change: -0.01
[3]
  log2 fold change: 0.069
[4]
  log2 fold change: -0.025
[5]
  log2 fold change: 0.039
[6]
  log2 fold change: -0.144
[7]
  log2 fold change: 0.045
[8]
  log2 fold change: 0.043
IRAK-1-4 Inhibitor I
  log2 fold change: 0.069

## PCBP3 (UniProt P57721)
UniProt P57721, sequence (P57721 whole entry, looked up): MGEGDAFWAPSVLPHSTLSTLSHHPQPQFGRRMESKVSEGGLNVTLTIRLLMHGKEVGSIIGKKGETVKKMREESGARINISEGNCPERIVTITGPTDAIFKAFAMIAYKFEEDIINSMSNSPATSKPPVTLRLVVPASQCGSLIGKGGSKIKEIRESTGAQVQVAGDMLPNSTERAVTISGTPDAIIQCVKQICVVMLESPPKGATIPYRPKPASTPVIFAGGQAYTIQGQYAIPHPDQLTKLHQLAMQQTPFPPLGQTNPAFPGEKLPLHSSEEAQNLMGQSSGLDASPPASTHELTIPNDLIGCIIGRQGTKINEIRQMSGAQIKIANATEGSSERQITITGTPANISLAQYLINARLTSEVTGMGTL
erlotinib
  log2 fold change: 0.005
[1]
  log2 fold change: 0.028
[2]
  log2 fold change: 0.021
[3]
  log2 fold change: -0.031
[4]
  log2 fold change: 0.02
[5]
  log2 fold change: 0.02
[6]
  log2 fold change: 0.029
[7]
  log2 fold change: -0.003
[8]
  log2 fold change: 0.021
IRAK-1-4 Inhibitor I
  log2 fold change: -0.005

## PRKAB2 (UniProt O43741)
UniProt O43741, sequence (O43741 whole entry, looked up): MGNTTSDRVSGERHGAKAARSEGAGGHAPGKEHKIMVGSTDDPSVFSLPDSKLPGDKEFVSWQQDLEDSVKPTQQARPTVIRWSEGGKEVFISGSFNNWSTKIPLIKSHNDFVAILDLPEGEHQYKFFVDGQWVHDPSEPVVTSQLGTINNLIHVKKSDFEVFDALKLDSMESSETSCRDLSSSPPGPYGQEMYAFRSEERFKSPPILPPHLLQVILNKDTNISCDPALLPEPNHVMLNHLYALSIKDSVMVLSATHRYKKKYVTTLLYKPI
erlotinib
  log2 fold change: -0.032
[1]
  log2 fold change: -0.165
[2]
  log2 fold change: 0.096
[3]
  log2 fold change: -0.041
[4]
  log2 fold change: 0.031
[5]
  log2 fold change: 0.039
[6]
  log2 fold change: 0.153
[7]
  log2 fold change: 0.196
[8]
  log2 fold change: 0.042
IRAK-1-4 Inhibitor I
  log2 fold change: 0.24

## PHKG2 (UniProt P15735)
UniProt P15735, sequence (P15735 whole entry, looked up): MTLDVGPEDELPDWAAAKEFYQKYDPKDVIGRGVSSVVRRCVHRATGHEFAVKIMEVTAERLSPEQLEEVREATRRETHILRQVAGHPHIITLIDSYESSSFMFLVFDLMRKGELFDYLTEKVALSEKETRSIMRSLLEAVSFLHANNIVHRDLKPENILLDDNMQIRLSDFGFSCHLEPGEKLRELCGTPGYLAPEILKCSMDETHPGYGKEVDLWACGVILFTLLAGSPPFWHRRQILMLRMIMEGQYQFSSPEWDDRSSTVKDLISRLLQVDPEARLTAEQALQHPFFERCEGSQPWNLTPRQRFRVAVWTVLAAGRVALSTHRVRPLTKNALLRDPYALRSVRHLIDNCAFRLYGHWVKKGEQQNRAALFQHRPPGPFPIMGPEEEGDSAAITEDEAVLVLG
erlotinib
  log2 fold change: -0.106
[1]
  log2 fold change: 0.062
[2]
  log2 fold change: 0.04
[3]
  log2 fold change: 0.075
[4]
  log2 fold change: 0.104
[5]
  log2 fold change: 0.022
[6]
  log2 fold change: 0.231
[7]
  log2 fold change: 0.045
[8]
  log2 fold change: -0.011
IRAK-1-4 Inhibitor I
  log2 fold change: 0.036

## PHLDB1 (UniProt Q86UU1)
erlotinib
  log2 fold change: 0.01
[1]
  log2 fold change: -0.044
[2]
  log2 fold change: 0.032
[3]
  log2 fold change: -0.081
[4]
  log2 fold change: -0.031
[5]
  log2 fold change: 0.101
[6]
  log2 fold change: -0.158
[7]
  log2 fold change: -0.032
[8]
  log2 fold change: 0.068
IRAK-1-4 Inhibitor I
  log2 fold change: -0.044

## PPP3CA isoform 2 (UniProt Q08209)
erlotinib
  log2 fold change: -0.005
[1]
  log2 fold change: -0.037
[2]
  log2 fold change: 0.045
[3]
  log2 fold change: -0.036
[4]
  log2 fold change: -0.014
[5]
  log2 fold change: 0.014
[6]
  log2 fold change: -0.006
[7]
  log2 fold change: 0.082
[8]
  log2 fold change: -0.026
IRAK-1-4 Inhibitor I
  log2 fold change: -0.01

## PRKAR2A (UniProt P13861)
UniProt P13861, sequence (P13861 whole entry, looked up): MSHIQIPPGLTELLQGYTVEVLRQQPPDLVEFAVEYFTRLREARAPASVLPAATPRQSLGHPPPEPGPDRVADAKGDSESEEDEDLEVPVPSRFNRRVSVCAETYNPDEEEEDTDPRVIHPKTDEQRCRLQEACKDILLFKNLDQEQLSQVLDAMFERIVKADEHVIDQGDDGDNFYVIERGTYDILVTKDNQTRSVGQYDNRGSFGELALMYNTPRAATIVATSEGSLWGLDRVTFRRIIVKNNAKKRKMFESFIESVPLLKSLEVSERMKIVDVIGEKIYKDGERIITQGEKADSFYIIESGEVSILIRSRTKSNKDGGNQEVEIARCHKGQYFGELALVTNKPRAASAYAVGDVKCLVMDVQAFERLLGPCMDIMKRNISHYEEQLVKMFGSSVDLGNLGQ
erlotinib
  log2 fold change: 0.001
[1]
  log2 fold change: 0.032
[2]
  log2 fold change: 0.02
[3]
  log2 fold change: -0.02
[4]
  log2 fold change: -0.009
[5]
  log2 fold change: 0
[6]
  log2 fold change: -0.029
[7]
  log2 fold change: -0.252 (active)
[8]
  log2 fold change: -0.212
IRAK-1-4 Inhibitor I
  log2 fold change: -0.06

## POLA1 (UniProt P09884)
UniProt P09884, sequence (P09884 whole entry, looked up): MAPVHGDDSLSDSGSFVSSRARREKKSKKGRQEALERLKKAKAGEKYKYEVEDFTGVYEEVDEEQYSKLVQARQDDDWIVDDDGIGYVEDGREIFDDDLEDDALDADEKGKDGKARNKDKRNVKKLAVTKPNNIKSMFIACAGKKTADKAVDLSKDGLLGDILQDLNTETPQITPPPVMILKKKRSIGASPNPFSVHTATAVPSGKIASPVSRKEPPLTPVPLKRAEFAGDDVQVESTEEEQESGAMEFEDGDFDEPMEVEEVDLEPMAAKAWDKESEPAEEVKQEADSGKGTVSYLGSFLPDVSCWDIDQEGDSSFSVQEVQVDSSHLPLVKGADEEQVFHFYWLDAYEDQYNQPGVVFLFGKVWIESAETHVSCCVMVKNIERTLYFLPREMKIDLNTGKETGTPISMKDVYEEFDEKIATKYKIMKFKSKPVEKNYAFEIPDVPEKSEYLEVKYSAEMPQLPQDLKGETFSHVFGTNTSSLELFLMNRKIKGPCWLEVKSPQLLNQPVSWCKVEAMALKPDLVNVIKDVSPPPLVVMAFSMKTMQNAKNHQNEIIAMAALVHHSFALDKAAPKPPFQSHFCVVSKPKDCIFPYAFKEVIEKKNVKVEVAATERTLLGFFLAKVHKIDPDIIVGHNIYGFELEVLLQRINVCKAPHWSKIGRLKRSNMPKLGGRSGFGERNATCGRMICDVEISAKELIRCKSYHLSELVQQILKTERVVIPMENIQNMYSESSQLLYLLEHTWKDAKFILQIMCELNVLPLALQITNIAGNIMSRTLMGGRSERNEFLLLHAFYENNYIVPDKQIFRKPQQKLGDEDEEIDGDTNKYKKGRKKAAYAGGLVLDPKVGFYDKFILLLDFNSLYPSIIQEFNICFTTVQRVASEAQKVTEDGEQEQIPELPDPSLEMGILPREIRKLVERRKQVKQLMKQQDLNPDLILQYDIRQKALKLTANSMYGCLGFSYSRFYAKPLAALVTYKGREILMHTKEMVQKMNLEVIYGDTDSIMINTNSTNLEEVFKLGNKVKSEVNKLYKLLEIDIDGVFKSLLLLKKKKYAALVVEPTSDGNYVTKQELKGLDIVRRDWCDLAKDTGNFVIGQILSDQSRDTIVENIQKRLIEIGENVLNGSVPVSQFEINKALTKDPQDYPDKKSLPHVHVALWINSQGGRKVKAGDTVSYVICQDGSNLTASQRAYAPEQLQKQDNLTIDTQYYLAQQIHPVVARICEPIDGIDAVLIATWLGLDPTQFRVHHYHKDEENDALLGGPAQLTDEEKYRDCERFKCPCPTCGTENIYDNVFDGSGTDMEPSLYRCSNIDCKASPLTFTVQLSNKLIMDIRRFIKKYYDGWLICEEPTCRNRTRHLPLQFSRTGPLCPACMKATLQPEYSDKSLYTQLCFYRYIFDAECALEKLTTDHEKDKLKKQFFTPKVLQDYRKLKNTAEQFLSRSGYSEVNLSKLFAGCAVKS
erlotinib
  log2 fold change: 0.009
[1]
  log2 fold change: -0.039
[2]
  log2 fold change: -0.02
[3]
  log2 fold change: -0.015
[4]
  log2 fold change: -0.036
[5]
  log2 fold change: 0.084
[6]
  log2 fold change: -0.005
[7]
  log2 fold change: -0.034
[8]
  log2 fold change: 0.015
IRAK-1-4 Inhibitor I
  log2 fold change: -0.003

## PCBP2 isoform 8 (UniProt Q15366)
UniProt Q15366, sequence (Q15366 whole entry, looked up): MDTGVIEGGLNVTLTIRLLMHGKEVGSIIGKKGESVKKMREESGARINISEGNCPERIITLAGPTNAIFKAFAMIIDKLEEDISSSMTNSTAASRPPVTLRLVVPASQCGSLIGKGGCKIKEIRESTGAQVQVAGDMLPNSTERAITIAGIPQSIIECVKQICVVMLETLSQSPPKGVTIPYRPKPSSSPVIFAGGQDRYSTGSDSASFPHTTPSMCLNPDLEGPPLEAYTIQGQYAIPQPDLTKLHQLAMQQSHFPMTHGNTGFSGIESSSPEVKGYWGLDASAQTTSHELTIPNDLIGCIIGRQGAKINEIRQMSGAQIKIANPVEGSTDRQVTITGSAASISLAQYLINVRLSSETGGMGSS
erlotinib
  log2 fold change: 0.118
[1]
  log2 fold change: -0.287
[2]
  log2 fold change: 0.024
[3]
  log2 fold change: 0.001
[4]
  log2 fold change: -0.039
[5]
  log2 fold change: 0.087
[6]
  log2 fold change: -0.041
[7]
  log2 fold change: -0.088
[8]
  log2 fold change: 0.01
IRAK-1-4 Inhibitor I
  log2 fold change: 0.018

## PRKCD (UniProt Q05655)
UniProt Q05655, sequence (Q05655 whole entry, looked up): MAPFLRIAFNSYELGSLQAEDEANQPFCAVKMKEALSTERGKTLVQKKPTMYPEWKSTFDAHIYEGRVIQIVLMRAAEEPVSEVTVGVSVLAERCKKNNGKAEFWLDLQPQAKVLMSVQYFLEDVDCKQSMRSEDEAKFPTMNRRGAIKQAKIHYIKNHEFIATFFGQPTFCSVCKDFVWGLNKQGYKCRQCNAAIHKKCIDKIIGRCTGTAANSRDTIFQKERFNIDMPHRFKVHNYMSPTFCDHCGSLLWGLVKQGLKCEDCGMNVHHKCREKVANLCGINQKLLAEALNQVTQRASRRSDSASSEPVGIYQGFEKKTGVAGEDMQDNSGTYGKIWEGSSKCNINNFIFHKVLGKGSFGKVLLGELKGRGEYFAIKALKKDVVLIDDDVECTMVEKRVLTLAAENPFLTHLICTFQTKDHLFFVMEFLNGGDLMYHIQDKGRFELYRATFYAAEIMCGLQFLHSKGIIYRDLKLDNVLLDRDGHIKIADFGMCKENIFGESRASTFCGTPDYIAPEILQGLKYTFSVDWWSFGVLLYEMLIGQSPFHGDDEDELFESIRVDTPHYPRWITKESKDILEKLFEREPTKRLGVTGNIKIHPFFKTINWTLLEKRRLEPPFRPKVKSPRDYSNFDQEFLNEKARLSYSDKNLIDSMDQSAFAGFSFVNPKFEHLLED
erlotinib
  log2 fold change: -0.041
[1]
  log2 fold change: 0.016
[2]
  log2 fold change: -0.035
[3]
  log2 fold change: -0.047
[4]
  log2 fold change: -0.01
[5]
  log2 fold change: 0.006
[6]
  log2 fold change: -0.023
[7]
  log2 fold change: -0.069
[8]
  log2 fold change: 0.019
IRAK-1-4 Inhibitor I
  log2 fold change: 0.013

## PXMP4 (UniProt Q9Y6I8)
UniProt Q9Y6I8, sequence (Q9Y6I8 whole entry, looked up): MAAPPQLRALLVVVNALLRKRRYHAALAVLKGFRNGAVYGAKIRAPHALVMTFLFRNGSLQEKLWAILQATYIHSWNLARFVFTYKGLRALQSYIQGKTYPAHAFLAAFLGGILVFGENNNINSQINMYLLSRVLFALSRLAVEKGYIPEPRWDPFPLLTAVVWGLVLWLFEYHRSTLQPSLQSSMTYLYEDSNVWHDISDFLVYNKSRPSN
erlotinib
  log2 fold change: 0.024
[1]
  log2 fold change: 0.068
[2]
  log2 fold change: 0.084
[3]
  log2 fold change: -0.053
[4]
  log2 fold change: 0.013
[5]
  log2 fold change: 0.053
[6]
  log2 fold change: -0.038
[7]
  log2 fold change: 0.043
[8]
  log2 fold change: 0.022
IRAK-1-4 Inhibitor I
  log2 fold change: 0.016

## PFKFB3 isoform 4 (UniProt Q16875)
erlotinib
  log2 fold change: -0.006
[1]
  log2 fold change: -0.021
[2]
  log2 fold change: 0.028
[3]
  log2 fold change: -0.033
[4]
  log2 fold change: 0.011
[5]
  log2 fold change: -0.034
[6]
  log2 fold change: -0.035
[7]
  log2 fold change: 0.032
[8]
  log2 fold change: 0.002
IRAK-1-4 Inhibitor I
  log2 fold change: 0.004
